Data reported in PubChem BioAssay (NCATS).
Inconclusive results are not listed. Activity calls are given as the source filed them. Calls come from the whole dose curve; as a rule, active = well fitted cell-killing curve with a large enough effect; inconclusive = small, poorly fitted or top-dose-only effect, or effect the other way; inactive = flat fitted curve, though single readings scatter.

Legend:
Test in all cases: Primary qHTS to identify gynecologic anti-cancer compounds using libraries of approved drugs and bioactive compounds (AID 1345084); note: nearly all actives have a fitted effect of over 55% in size
CAOV3 = settings: Gynecologic cancer cell panel viability, ATPlite luminescence, 48 h; series mostly up to 57.5 µM
Method in brief: (§1)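 Five-point cytotoxicity, 48 h drug exposure at 37 C, 5% CO2, on cells seeded 16 h beforehand. ATP content read by ATPlite luminescence.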

CASKI = settings: Gynecologic cancer cell panel viability, ATPlite luminescence, 48 h; series mostly up to 57.5 µM
Method in brief: as §1

Es-2 = settings: Gynecologic cancer cell panel viability, ATPlite luminescence, 48 h; series mostly up to 57.5 µM
Method in brief: as §1

HeLa = settings: Gynecologic cancer cell panel viability, ATPlite luminescence, 48 h; series mostly up to 57.5 µM
Method in brief: as §1

Hek293T = settings: Gynecologic cancer cell panel viability, ATPlite luminescence, 48 h, control line for the selectivity index; series mostly up to 57.5 µM
Method in brief: as §1

JEG-3 = settings: Gynecologic cancer cell panel viability, ATPlite luminescence, 48 h; series mostly up to 57.5 µM
Method in brief: as §1

OV90 = settings: Gynecologic cancer cell panel viability, ATPlite luminescence, 48 h; series mostly up to 57.5 µM
Method in brief: as §1

PA-1 = settings: Gynecologic cancer cell panel viability, ATPlite luminescence, 48 h; series mostly up to 57.5 µM
Method in brief: as §1

SKOV3 = settings: Gynecologic cancer cell panel viability, ATPlite luminescence, 48 h; series mostly up to 57.5 µM
Method in brief: as §1

Tov-21-G = settings: Gynecologic cancer cell panel viability, ATPlite luminescence, 48 h; series mostly up to 57.5 µM
Method in brief: as §1

Tov112D = settings: Gynecologic cancer cell panel viability, ATPlite luminescence, 48 h; series mostly up to 57.5 µM
Method in brief: as §1
% is set by controls: 0 for no effect and ±100 for the full control effect.

C/C=C(\C)C(=O)O[C@@H]1CC2[C@@H](CC=C3C[C@@H](O[C@H]4C[C@H](OC)[C@H](O[C@H]5C[C@H](OC)[C@H](O[C@H]6C[C@H](OC)[C@H](O[C@H]7C[C@@H](OC)[C@H](O[C@@H]8O[C@H](CO)[C@@H](O)[C@H](O)[C@H]8O)[C@@H](C)O7)[C@@H](C)O6)[C@@H](C)O5)[C@@H](C)O4)CC[C@@]32C)[C@@]2(O)CC[C@H](C(C)=O)[C@@]12C (some centres not stated)
inactive: activity change, negative = cytotoxicity (CAOV3) -0.474% [at 6.55 µM] | activity change, negative = cytotoxicity (CASKI) -0.911% [at 6.55 µM] | activity change, negative = cytotoxicity (Es-2) -1.08% [at 6.55 µM] | activity change, negative = cytotoxicity (HeLa) -14.4% [at 6.55 µM] | activity change, negative = cytotoxicity (Hek293T) 11.8% [at 6.55 µM] | activity change, negative = cytotoxicity (JEG-3) -0.396% [at 6.55 µM] | activity change, negative = cytotoxicity (OV90) 3.72% [at 6.55 µM] | activity change, negative = cytotoxicity (PA-1) -8.02% [at 6.55 µM] | activity change, negative = cytotoxicity (SKOV3) -0.126% [at 6.55 µM] | activity change, negative = cytotoxicity (Tov-21-G) 2.08% [at 6.55 µM] | activity change, negative = cytotoxicity (Tov112D) -2.78% [at 6.55 µM]

C=C(C)C(C)C1OC23CC4(CO2)C(CCC2C5(C)CCC(OC6OCC(O)C(OC7OC(CO)C(O)C(OC8OCC(O)C(O)C8O)C7O)C6OC6OC(CO)C(O)C6O)C(C)(C)C5CCC24C)C3C(C)(O)C1OC(C)=O (configuration not stated)
inactive: activity change, negative = cytotoxicity (CAOV3) 4.55% [at 11.6 µM] | activity change, negative = cytotoxicity (CASKI) 5.79% [at 11.6 µM] | activity change, negative = cytotoxicity (Es-2) 0.0055% [at 11.6 µM] | activity change, negative = cytotoxicity (HeLa) 1.27% [at 11.6 µM] | activity change, negative = cytotoxicity (Hek293T) 12% [at 11.6 µM] | activity change, negative = cytotoxicity (JEG-3) -1.98% [at 11.6 µM] | activity change, negative = cytotoxicity (OV90) -0.379% [at 11.6 µM] | activity change, negative = cytotoxicity (PA-1) -1.12% [at 11.6 µM] | activity change, negative = cytotoxicity (SKOV3) 3.59% [at 11.6 µM] | activity change, negative = cytotoxicity (Tov-21-G) 1.52% [at 11.6 µM] | activity change, negative = cytotoxicity (Tov112D) 5.61% [at 11.6 µM]

C=C1C(=O)OC2/C=C(\C)CC/C=C(\C(=O)O)CC/C=C(\C)CCC12 (configuration not stated)
inactive: Potency (CAOV3) | Potency (CASKI) | Potency (Es-2) | Potency (HeLa) | Potency (Hek293T) | Potency (JEG-3) | Potency (OV90) | Potency (PA-1) | Potency (SKOV3) | Potency (Tov-21-G) | Potency (Tov112D)

COC(=O)[C@H](CC1C=NC=N1)NCC12CC3CC(CC(C3)C1)C2 (some centres not stated)
inactive: Potency (CAOV3) | Potency (CASKI) | Potency (Es-2) | Potency (HeLa) | Potency (Hek293T) | Potency (JEG-3) | Potency (OV90) | Potency (PA-1) | Potency (SKOV3) | Potency (Tov-21-G) | Potency (Tov112D)

COc1cc(C2Oc3c(OC)cc(CCCO[C@@H]4O[C@H](CO)[C@@H](O)[C@H](O)[C@H]4O)cc3C2CO)ccc1O (some centres not stated)
inactive: Potency (CAOV3) | Potency (CASKI) | Potency (Es-2) | Potency (HeLa) | Potency (Hek293T) | Potency (JEG-3) | Potency (OV90) | Potency (PA-1) | Potency (SKOV3) | Potency (Tov-21-G) | Potency (Tov112D)

C=C1C(O[C@@H]2O[C@H](CO)[C@@H](O)[C@H](O)[C@@H]2O)CC2C(C)(C)C(O)CCC2(C)C1CC/C(C)=C\CO (some centres not stated)
inactive: Potency (CAOV3) | Potency (CASKI) | Potency (Es-2) | Potency (HeLa) | Potency (Hek293T) | Potency (JEG-3) | Potency (OV90) | Potency (PA-1) | Potency (SKOV3) | Potency (Tov-21-G) | Potency (Tov112D)

CCC[C@@H]1C[C@@H](C(=O)N[C@H](C(C)Cl)[C@H]2O[C@H](SC)[C@H](O)[C@@H](O)[C@H]2O)N(C)C1 (some centres not stated)
inactive: Potency (CAOV3) | Potency (CASKI) | Potency (Es-2) | Potency (HeLa) | Potency (Hek293T) | Potency (JEG-3) | Potency (OV90) | Potency (PA-1) | Potency (SKOV3) | Potency (Tov-21-G) | Potency (Tov112D)

C=C1CCC2C(C)(COC3OC(COC(=O)CC(=O)O)C(O)C(O)C3O)CCCC2(C)C1CCC1=CCOC1=O (configuration not stated)
inactive: Potency (CAOV3) | Potency (CASKI) | Potency (Es-2) | Potency (HeLa) | Potency (Hek293T) | Potency (JEG-3) | Potency (OV90) | Potency (PA-1) | Potency (SKOV3) | Potency (Tov-21-G) | Potency (Tov112D)

COC1CC(OC2CCC3(C)C(=CCC4C3CCC3(C)C(C(C)O)CCC43O)C2)OC(C)C1OC1OC(C)C(OC2OC(COC3OC(COC4OC(CO)C(O)C(O)C4O)C(O)C(O)C3O)C(O)C(O)C2O)C(OC)C1O (configuration not stated)
inactive: activity change, negative = cytotoxicity (CAOV3) 2.24% [at 11.6 µM] | activity change, negative = cytotoxicity (CASKI) 16.9% [at 11.6 µM] | activity change, negative = cytotoxicity (Es-2) 1.08% [at 11.6 µM] | activity change, negative = cytotoxicity (HeLa) -2.66% [at 11.6 µM] | activity change, negative = cytotoxicity (Hek293T) -3% [at 11.6 µM] | activity change, negative = cytotoxicity (JEG-3) -1.13% [at 11.6 µM] | activity change, negative = cytotoxicity (OV90) 3.31% [at 11.6 µM] | activity change, negative = cytotoxicity (PA-1) 5.02% [at 11.6 µM] | activity change, negative = cytotoxicity (SKOV3) 0% [at 11.6 µM] | activity change, negative = cytotoxicity (Tov-21-G) -5.94% [at 11.6 µM] | activity change, negative = cytotoxicity (Tov112D) -0.956% [at 11.6 µM]

CC1=CC(=O)C2C(C)(C)CC(O)CC2(C)C1CO (configuration not stated)
inactive: Potency (CAOV3) | Potency (CASKI) | Potency (Es-2) | Potency (HeLa) | Potency (Hek293T) | Potency (JEG-3) | Potency (OV90) | Potency (PA-1) | Potency (SKOV3) | Potency (Tov-21-G) | Potency (Tov112D)

CCC(C)/C=C(C)/C=C/C1=CC2=C(Cl)C(=O)C(C)(OC(C)=O)C(=O)C2=CN1CCCC(=O)O (configuration not stated)
inactive: Potency (CAOV3) | Potency (CASKI) | Potency (Es-2) | Potency (HeLa) | Potency (Hek293T) | Potency (JEG-3) | Potency (OV90) | Potency (PA-1) | Potency (SKOV3) | Potency (Tov-21-G) | Potency (Tov112D)

CC1(C)CC2C3=CCC4C5(C)CCC(OC6OC(CO)C(O)C(OC7OC(CO)C(O)C(OC8OC(CO)C(O)C(OC9OC(COC%10OC(CO)C(O)C(O)C%10O)C(O)C(O)C9O)C8O)C7O)C6O)C(C)(C)C5CCC4(C)C3(C)CCC2(C(=O)O)CC1O (configuration not stated)
inactive: activity change, negative = cytotoxicity (CAOV3) 3.47% [at 6.55 µM] | activity change, negative = cytotoxicity (CASKI) -0.0614% [at 6.55 µM] | activity change, negative = cytotoxicity (Es-2) 1.92% [at 6.55 µM] | activity change, negative = cytotoxicity (HeLa) -11.1% [at 6.55 µM] | activity change, negative = cytotoxicity (Hek293T) -9.53% [at 6.55 µM] | activity change, negative = cytotoxicity (JEG-3) 6.92% [at 6.55 µM] | activity change, negative = cytotoxicity (OV90) 0.668% [at 6.55 µM] | activity change, negative = cytotoxicity (PA-1) 1.44% [at 6.55 µM] | activity change, negative = cytotoxicity (SKOV3) 0% [at 6.55 µM] | activity change, negative = cytotoxicity (Tov-21-G) -2.7% [at 6.55 µM] | activity change, negative = cytotoxicity (Tov112D) 1.66% [at 6.55 µM]
